Measured values from ChEMBL document CHEMBL4513146, “CO-ADD screening of Karazin Kharkiv National University (Ukraine) compounds”.
Measured potencies and affinities stand elsewhere.

Columns and labels:
[1] = test system: Klebsiella pneumoniae; conditions: Concentration 32 ug.mL-1;; ASSAY_TEST Inhibition of Bacterial Growth; detection method Absorption (OD600); MEDIA CAMHB; plate type 384well; NBS; CORNING #3640; time 18 hr
[2] = test system: Candida albicans; conditions: Concentration 32 ug.mL-1; ASSAY_TEST Inhibition of Fungal Growth; detection method Absorption (OD530)
[3] = test system: Cryptococcus neoformans; conditions: Concentration 32 ug.mL-1; ASSAY_TEST Inhibition of Fungal Growth; detection method Resazurin; Absorption (OD600-OD570); plate type 384well; NBS; CORNING #3640

| Structure (SMILES) | Inhibition [1] [%] | Inhibition [2] [%] | Inhibition [3] [%] |
| --- | --- | --- | --- |
| CC(C)c1nnc2c(=O)n(CC(=O)Nc3ccc(Cl)cc3)c3ccccc3n12 | 16.79 | 3.6 | -17.29 |
| CCCCOc1ccc(-c2cc3c4nnc(SCC(=O)Nc5ccc(CC)cc5)n4ccn3n2)cc1 | 9.73 | 2.18 | -11.7 |
| CC(C)c1ccc(CNC(=O)CCc2nnc3c(N4CCCCC4)nc4ccccc4n23)cc1 | 8.5 | 0.52 | -24.76 |
| Cc1nnc2ccc(S(=O)(=O)N(Cc3ccccc3F)c3cccc(Cl)c3)cn12 | 8.99 | -0.66 | -11.57 |
| COC(=O)c1ccccc1NC(=O)Cn1nc2c(Oc3cccc(OC)c3)nccn2c1=O | -16.2 | 1.71 | -7.59 |
| O=C(Cn1nc2c3cc(-c4ccc(Cl)cc4)nn3ccn2c1=O)Nc1ccc2c(c1)OCCO2 | 7.68 | -1.89 | -18.54 |
| COc1ccccc1-n1ccn2c(SCc3ccccc3F)nnc2c1=O | 11.1 | 2.31 | -5.25 |
| CCc1ccc(NC(=O)Cn2nc3n(Cc4ccco4)c(=O)c4sccc4n3c2=O)cc1 | -2.12 | 5.72 | -17.39 |
| CSc1ccc(CNC(=O)Cn2nc3c(N4CC(C)CC(C)C4)nccn3c2=O)cc1 (centres undefined) | 6.58 | 0.13 | -5.38 |
| CSc1cccc(NC(=O)Cn2nc3ccc(SC4CCCCC4)nn3c2=O)c1 | 4.23 | 0.23 | -8.34 |
| CC(C)Cn1c(=O)c2sccc2n2c(=O)n(Cc3ccc(Br)cc3)nc12 | 4.98 | -2.24 | -27.05 |
| O=C(CSc1nnc2c(=O)n(-c3cccc(F)c3)ccn12)c1ccc(F)cc1 | 9.88 | 4 | -7.94 |
| COc1ccc(CN(c2ccc(F)cc2)S(=O)(=O)c2cccn3cnnc23)cc1F | 9.98 | 3.76 | -9.79 |
| COc1ccc(-c2cc3c4nnc(CCC(=O)NCCc5ccccc5)n4ccn3n2)cc1 | 3.81 | 3.45 | -16.37 |
| CCOc1ccccc1CNC(=O)CCc1nnc2ccc(-c3ccc(C)cc3)nn12 | 6.87 | 2.37 | -5.38 |
| CCOc1ccccc1NC(=O)Cn1nc2c3cc(-c4ccc(OC)cc4)nn3ccn2c1=O | 11.29 | 0.88 | -6.6 |
| CCCCOc1ccc(-c2cc3c4nnc(SCC(=O)Nc5cc(F)ccc5C)n4ccn3n2)cc1 | -4.04 | 9.93 | -31.79 |
| CC(C)Cn1c(=O)c2sccc2n2c(=O)n(Cc3ccc(Cl)cc3)nc12 | 2.18 | -1.9 | -15.45 |
| C=Cc1ccc(CN(c2cccc(F)c2)S(=O)(=O)c2ccc3nnc(C)n3c2)cc1 | 2.09 | 1.51 | -6.84 |
| Cc1cc(C)c(NC(=O)Cn2c(=O)c3nnc(C(C)C)n3c3ccccc32)c(C)c1 | 11.01 | 4.09 | -5.77 |
| COc1cccc(CNC(=O)CSc2nnc3c(=O)n(-c4ccccc4)ccn23)c1OC | 8.24 | -1.2 | -16.17 |
| CSc1cccc(NC(=O)Cn2nc3c(Oc4ccccc4C)nccn3c2=O)c1 | 7.38 | -0.96 | -9.56 |
| CCc1ccccc1NC(=O)Cn1nc2n(CCC(C)C)c(=O)c3sccc3n2c1=O | 0.67 | 8.44 | -17.68 |
| O=C(CSc1nnc2c(=O)n(-c3ccc(Br)cc3)ccn12)Nc1cccc(Cl)c1 | 6.37 | 6.02 | -15.78 |
| CCCCn1c(=O)c2sccc2n2c(SCc3cccc(C(F)(F)F)c3)nnc12 | -0.52 | 0.84 | -14.78 |
| Cc1oc(-c2cccc(Cl)c2)nc1CSc1nc2ccccc2n2c(C)nnc12 | 5.28 | 6.15 | -6.37 |
| O=C(Cn1nc2c(=O)n(-c3ccc(Br)cc3)ccn2c1=O)Nc1cc(F)ccc1F | 9.16 | 1.05 | -5.83 |
| CC(C)c1nnc2c(=O)n(CC(=O)Nc3ccc(F)cc3F)c3ccccc3n12 | 15.02 | 0.81 | -23.4 |
